# Compound activity as filed in PubChem BioAssay.
# Only some compounds are listed: those with a hit (about 2.4% of all), similar ones and a draw of the others.
# CHRM1 PAM = human M1 muscarinic receptor positive allosteric modulators, primary screen, CHO-K1 cells, Fluo-8 calcium fluorescence, 1536-well. Muscarinic acetylcholine receptor M1 (Homo sapiens), P11229. CHO-K1 hM1, ACh EC20; 0% = ACh EC20, 100% = maximal ACh. activation, % at 3 µM. 0.088% of 360,000 active; in the data active = activation above about 19%, passing the limit was not always enough
# Target sequence (P11229 whole entry, looked up): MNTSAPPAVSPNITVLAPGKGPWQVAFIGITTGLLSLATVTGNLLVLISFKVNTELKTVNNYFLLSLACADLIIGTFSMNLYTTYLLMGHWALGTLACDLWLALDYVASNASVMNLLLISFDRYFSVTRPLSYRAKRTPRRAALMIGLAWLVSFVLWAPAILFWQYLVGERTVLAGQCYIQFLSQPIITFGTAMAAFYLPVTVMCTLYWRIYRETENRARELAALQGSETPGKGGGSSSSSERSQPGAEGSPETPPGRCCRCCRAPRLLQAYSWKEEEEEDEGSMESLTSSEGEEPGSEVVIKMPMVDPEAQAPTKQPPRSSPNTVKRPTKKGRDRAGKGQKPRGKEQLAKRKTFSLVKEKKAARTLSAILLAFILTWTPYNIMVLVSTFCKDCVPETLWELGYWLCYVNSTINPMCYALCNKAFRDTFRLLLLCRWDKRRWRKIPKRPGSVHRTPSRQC
# M1 ag parental = counter-screen for M1 agonists: effect in parental CHO-K1 cells | Fluo-8 calcium fluorescence; scaled to maximal ATP response, vehicle zero | 0.48% of 360,000 active | activation, % at 3 µM; in the data active = activation above about 15%;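 also: untransfected CHO-K1 host cells lacking M1 receptor as counterscreen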
# M1 antag = human M1 muscarinic receptor antagonists, primary screen, CHO-K1 cells, Fluo-8 calcium fluorescence, 1536-well; CHO-K1 hM1, ACh EC80 antagonist; inhibition, % at 3 µM; 1.3% of 360,000 active;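 active = percent inhibition above its own plate's cutoff, namely the mean of that plate's compound wells plus 3 SD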;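 also: peak over basal fluorescence ratio during 140 s after agonist addition; 0% = ACh EC80 plus DMSO and 100% = DMSO alone without agonist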
# M1 ag = human M1 muscarinic receptor agonists, primary screen, Fluo-8 calcium fluorescence, CHO-K1 cells, HTS | CHO-K1 hM1, agonist mode; 0% DMSO, 100% acetylcholine EC100 | activation, % at 3 µM | 0.33% of 360,000 active | AID 588814, 2011;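 active = activation above the run's mean compound activation plus 3 SD, cut at about 16% in these data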;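 also: peak over basal fluorescence ratio within a 140 s kinetic read after compound addition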
# CHO-K1 Ca antag = M1 antagonist counterscreen hit in parental CHO-K1 cells. 0.6% of 360,000 active. ATP-induced calcium, Fluo-8 fluorescence. inhibition, % at 3 µM. AID 602250;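 active = inhibition above a per-plate cutoff, the plate's mean sample inhibition plus 3 SD, cut at about 24% in these data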;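 also: 0% = DMSO plus EC80 ATP and 100% = DMSO alone without ATP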
# M1 PAM parental = nonselective calcium activators in parental CHO-K1 cells, primary screen, counter-screen for M1 PAM project, cell-based, Fluo-8 calcium fluorescence, full deck, 1536-well; ATP EC20; 0% at ATP EC20, 100% at ATP max; activation, % at 3 µM; 0.02% of 360,000 active; AID 602247, 2012;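 active = activation above the run cutoff, the mean activation of all test compounds plus 3 SD, cut at about 40% in these data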;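 also: peak over basal fluorescence ratio in a 140 s read after ATP addition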
# Starred values were filed as active, the others as inactive.
SMILES,CHRM1 PAM,M1 ag parental,M1 antag,M1 ag,CHO-K1 Ca antag,M1 PAM parental
CCN1C(=O)/C(=C/N2CC(C)CC(C)C2)SC1=S (stereo not given),3.0,0.4,-1.8,-1.1,-7.2,16.4
CCC1CN(C(=O)N2CCC(C(=O)Nc3ccccc3OC)CC2)c2ccccc2O1 (stereo not given),-11.6,7.7,24.6,1.7,-2.9,21.7
O=C(NCc1ccccc1)c1ccc(CN2CCOCC2)cc1,8.0,-0.1,-5.1,-2.5,10.4,-4.5
Cc1ccc(S(=O)(=O)CC(c2ccccc2)N2CCCCC2)cc1 (stereo not given),-7.2,-0.6,9.1,-4.3,26.9*,-15.9
CN1CCC(OC(=O)c2ccc(Cl)cc2Cl)CC1,-6.8,2.2,-0.6,-11.4,-8.2,16.0
COC(=O)C1(CC2CC(c3ccccc3)=NO2)CCN(C(=O)OC(C)(C)C)CC1 (stereo not given),-14.9,13.5,7.8,-6.6,-15.4,7.3
CCOc1ccc(CCNC(=O)COC(=O)c2cccc(N(C)C)c2)cc1OCC,13.3,0.3,-18.0,-2.4,-3.9,7.7
CCCc1nnc(NC(=O)CSc2nc3ccccc3[nH]2)s1,-3.4,-0.5,-7.9,-3.1,30.5*,-13.8
COC(=O)N1CCN(c2ccc(Cl)c(Cl)c2)CC1,-5.2,8.3,10.2,-1.5,7.0,7.2
C=CCOc1ccc(/C=C/C(=O)OCC(=O)Nc2c(C)n(C)n(-c3ccccc3)c2=O)cc1,4.1,0.8,-15.9,-2.4,38.5*,-2.6
COc1ccc(N2CCN(C(=O)CSc3nnc4n3C(C)(C)Cc3ccccc3-4)CC2)cc1,5.7,1.1,-8.6,-4.8,-2.6,15.9
O=C(CCC(=O)N1CCN(c2ccc(Cl)c(Cl)c2)CC1)c1ccccc1,-19.1,12.0,43.8*,0.0,13.8,-14.5
CCN(CC)S(=O)(=O)c1cccc(NC(=O)c2cc(=O)[nH]c3ccccc23)c1,5.3,0.0,1.4,2.4,2.8,-12.3
Cc1cc(F)ccc1-c1cc(C(=O)NCc2ccc(C(F)(F)F)cc2)[nH]n1,0.6,16.2*,9.1,32.4*,3.1,25.8
CN(C)C(CNC(=O)c1ccc(C2SCCS2)cc1)c1ccccc1 (stereo not given),-27.4,0.9,37.6*,-12.7,-18.6,8.2
CCCCNC(=O)C1(C)CCN1C(=O)c1cc(OC)ccc1Br (stereo not given),3.8,0.3,-9.7,-1.8,-0.9,0.5
COc1ccc(Nc2nc(N)nc(CSC(=S)N3CCCCC3)n2)cc1,8.7,0.7,-13.2,-9.8,-1.7,9.2
Cc1cc2c(cc(C(=O)N3CCC(C(=O)N4CCCC4)CC3)n2Cc2c(F)cccc2Cl)o1,-12.7,7.0,30.5*,-0.8,7.4,-4.4
CC12CCC(C(=O)N(Cc3ccccc3)Cc3ccccc3)(OC1=O)C2(C)C (stereo not given),-8.0,-0.5,-14.2,-5.8,25.1*,-8.5
COc1ccc(OCCn2cnc3ccccc32)cc1,7.2,2.9,-12.7,1.6,-2.5,-9.1
C#Cc1cccc(C(=O)N2CCCC(C(=O)c3ccc(OC)cc3C)C2)c1 (stereo not given),1.4,1.1,-1.7,-3.7,24.9*,-21.8
Cc1ccc(NC(=O)COC(=O)c2cc(=O)c3ccccc3o2)cc1F,4.3,-0.2,0.7,-0.5,-5.6,-1.0
CC(=O)Nc1ccc(NC(=O)COC(=O)c2cc(S(=O)(=O)N3CCCC3)ccc2O)cc1,-14.5,0.3,30.4*,-1.2,-7.4,16.0
Clc1ccc(CN2CCC(Cc3ccccc3)CC2)cc1,-27.8,0.1,44.8*,-14.8,3.5,-5.5
CC(C)n1c(NCc2ccccc2O)nc2ccccc21,8.6,23.2*,-8.3,-4.4,1.3,16.9
SMILES,CHRM1 PAM,M1 ag parental,M1 antag,M1 ag,CHO-K1 Ca antag,M1 PAM parental
COCc1c(C(=O)OCC(=O)N2c3ccccc3CC2C)oc2ccccc12 (stereo not given),9.5,0.0,8.7,-1.3,24.4*,-6.7
NC(=O)CSc1nnnn1CC(CC(=O)O)c1ccccc1 (stereo not given),11.4,-0.1,0.2,-0.3,24.8*,-5.7
Cc1ccc(C2(c3noc(CN(C)Cc4ccccn4)n3)CCCC2)cc1,-23.1,3.0,38.2*,-6.7,2.0,14.3
O=C(C[n+]1ccccc1)Nc1ccc(Oc2ccccc2)cc1,-22.9,0.3,90.9*,-5.7,-14.1,21.8
Cc1ccc(C(C)C)c(OCC(=O)Nc2cccc(S(=O)(=O)NC3=NCCCCC3)c2)c1,15.7,1.3,-13.4,1.6,1.2,-22.2
O=C(CSc1nc(-c2ccco2)cc(C(F)(F)F)n1)Nc1ccc2c(c1)CCC2,6.3,0.1,-27.2,0.3,4.6,-5.0
Cc1ccc(S(=O)(=O)Nc2ccc(C(=O)NCCCn3ccnc3)cc2)cc1[N+](=O)[O-],4.0,0.8,-6.1,-8.2,-14.9,25.4
Cc1ccc(C(CNS(=O)(=O)c2ccc(Br)cc2)N2CCN(C)CC2)cc1 (stereo not given),-4.0,5.0,13.0,-4.6,2.7,10.8
COc1ccccc1OCC(O)Cn1c(=N)n(CCN2CCCCC2)c2ccccc21 (stereo not given),-21.6,0.1,19.1*,-6.1,12.8,-7.2
CCOc1ccc(NC(=O)COC(=O)C2COc3ccccc3O2)cc1 (stereo not given),-1.7,0.8,-4.4,-4.3,-7.0,7.1
CC(=O)Nc1ccc(S(=O)(=O)NCC(=O)OCC(=O)N2CCCc3ccccc32)cc1,-6.4,0.4,17.7,-4.3,0.6,12.3
CCOC(=O)C1CCC(CNCc2ccc(Cl)cc2)CC1 (stereo not given),-20.0,1.3,45.3*,-9.8,-13.9,27.4
C#CC[N+]1(CC#Cc2ccccc2)CCOCC1,9.1,-0.6,-21.0,-5.8,15.7,-5.1
O=C(c1ccc(=O)n(Cc2ccccc2)n1)N1CCN(C/C=C/c2ccccc2)CC1,-18.6,3.6,41.3*,-0.3,-2.7,3.6
Cc1cc(C)c(OCC(=O)OC(C)C(=O)NC2CC2)c(C)c1 (stereo not given),9.9,12.4,-5.4,1.0,16.5,-14.1
Cc1ccc(NC(=O)c2cc(-c3cc(C)c(C)cc3O)n[nH]2)cc1C,28.4*,-0.5,-24.0,6.2,10.2,-1.4
Fc1ccc(Cn2cc(C(=S)N3CCOCC3)c3ccccc32)cc1,8.1,22.5*,-3.3,8.1,8.9,2.4
CCOC(=O)c1c(-c2cccc([N+](=O)[O-])c2)cn2ccccc12,-8.1,1.3,16.1,-6.2,-7.3,15.1
COc1cc(/C=C2\CC/C(=C\c3ccc(OCCO)c(OC)c3)C2=O)ccc1OCCO,-15.6,30.6*,16.2,32.4*,17.9,3.8
